# Assay results: PubChem BioAssay (NCATS)
# Inconclusive results are not listed. Where a call stands in place of a potency, no number is given. Calls of active or inactive are those of the source. The call rests on the fitted dose curve; in most records, active means well fitted inhibition curve with a large enough effect; inconclusive means small, poorly fitted or top-dose-only effect; inactive means flat fitted curve, though single readings scatter.
# Target: Calcium and integrin-binding protein 1 (Homo sapiens) (UniProt Q99828)
# Experiment: Primary qHTS for Identification of Calcium Integrin Binding Protein 1 (CIB1) Competitor (AID 1508620);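 further: GST tagged CIB1 binding a fluorescein labelled alphaIIb integrin peptide tracer; top concentration of the series differs between compounds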
# Settings: CIB1-GST / FITC-alphaIIb peptide fluorescence polarization; series mostly up to 114 µM
# How it was run: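 Fluorescence polarization competition: CIB1-GST (1 uM final) preincubated with compound 15 min at room temperature, then FITC-labeled alphaIIb peptide (100 nM final) added for another 15 min. Polarization read at Ex 480/Em 540.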
# Calcium and integrin-binding protein 1 (Homo sapiens), sequence (Q99828 whole entry, looked up): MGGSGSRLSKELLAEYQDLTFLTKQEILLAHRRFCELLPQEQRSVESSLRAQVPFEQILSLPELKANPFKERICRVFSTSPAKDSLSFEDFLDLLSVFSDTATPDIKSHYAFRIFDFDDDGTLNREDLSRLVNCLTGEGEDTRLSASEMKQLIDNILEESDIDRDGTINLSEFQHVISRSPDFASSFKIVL
row,SMILES,Potency
1,Cc1ccc(-c2nn3c(-c4ccccc4)nnc3s2)cc1NC(=O)c1ccc(-c2cccc(Cl)c2)o1,inactive
2,CC(=O)Nc1sc2c(c1-c1ccc3c(c1)OCO3)CCNC2,inactive
3,CN(C)C1CCN(Cc2cc(COCc3ccccc3)c3cccnc3c2O)C1 (stereo not given),inactive
4,O=S1(=O)N=C(Oc2ccc(Br)cc2)c2ccccc21,inactive
5,O=C(NCCc1nc2ccccc2n1CCOc1cccc(Br)c1)C1CCCCC1,inactive
6,Cn1c2cc(C#N)sc2c2cnn(Cc3ccc(F)cc3)c(=O)c21,inactive
7,COc1ccc(NC(=O)c2[nH]c(C)c(C(C)=O)c2C)cc1S(=O)(=O)Nc1ccc(C#N)cc1,inactive
8,COc1ccc(NC(=O)CSc2nnc(-c3cccc(S(=O)(=O)N4CCCC4)c3)n2-c2ccccc2)cc1,inactive
9,O=C1CCCC2=C1C(c1[nH]ncc1Br)N=C(Nc1nc3ccccc3o1)N2 (stereo not given),inactive
10,N#Cc1ccc(NC(=O)Nc2nnc(-c3ccncc3)s2)cc1,inactive
11,NC(=O)C1CCN(c2ncc(-c3ccc(Cl)cc3)s2)CC1,inactive
12,O=C(CCCc1ccccc1)NC(c1ccco1)c1cc(Cl)c2cccnc2c1O (stereo not given),inactive
13,Fc1cccc(CNc2ncnc3ccc(-c4ccc5c(c4)OCO5)cc23)c1,inactive
14,O=C(Nc1cc(Cc2ccccc2)ccn1)c1ccc(-c2cccc([N+](=O)[O-])c2)o1,inactive
15,O=C1CCc2cc([S+](=O)([O-])NC3CCOCC3)ccc2N1,inactive
16,Oc1ccc(COC2CCCC2)c2cccnc12,inactive
17,Cc1ccc(OCCn2c(CCNC(=O)C3CCCCCC3)nc3ccccc32)cc1,inactive
18,Cc1ccsc1CN(C)c1ncnc2ccc(-c3ccc4c(c3)OCO4)cc12,inactive
19,CC(=O)c1ccc(N2CCN(S(=O)(=O)c3cc4c(cc3Cl)NC(=O)C4)CC2)cc1,inactive
20,COc1ccc(CC(=O)Nc2nc(-c3ccc4c(c3)CCN4C(=O)c3ccccc3C)c(C)s2)cc1,inactive

row,SMILES,Potency
1,O=C(CN(Cc1cccc2ccccc12)C1CC1)Nc1ccc(N2CCOCC2)cc1,inactive
2,CC(C)c1ccccc1-c1ncc(F)c(NCc2ccc(-n3ccnn3)cc2)n1,inactive
3,O=C(O)c1ccc(-c2ccc3ncnc(NCC4CCCO4)c3c2)o1 (stereo not given),inactive
4,O=C(O)c1cccc(-c2noc(-c3cccc(Cl)c3)n2)c1,inactive
5,O=C(c1ccccc1O)N(Cc1cccs1)Cc1cccs1,inactive
6,Cc1cc(-c2nnc3n2CCCCCCC3)c(C)n1-c1ccccc1,inactive
7,Cc1cc(NC(=O)Nc2nnc(C3CCCCC3)s2)ccc1Br,inactive
8,Clc1ccccc1-c1ccc2ncnc(NCc3cccs3)c2c1,inactive
9,Oc1ccc(CNc2ccccc2Cl)c2cccnc12,inactive
10,CCSC1=NS(=O)(=O)c2ccccc21,inactive
11,O=S(=O)(c1ccc2c(c1)OCCO2)N1CCN(S(=O)(=O)c2cc(F)c(Br)cc2F)CC1,inactive
12,COC(=O)c1ccnc(NCc2ccc(O)c3ncccc23)c1,inactive
13,Brc1cnc2nc(SCc3ccncc3)[nH]c2c1,inactive
14,NNC(=O)C(C(=O)OCc1ccccc1)c1ccccc1 (stereo not given),inactive
15,CCN(CC)c1ccc(NC(=O)Nc2ccc(C(C)=O)cc2)cc1,inactive
16,Cc1cc2c(s1)c1cnn(Cc3c(F)c(F)cc(F)c3F)c(=O)c1n2C,inactive
17,COc1cccc(CNc2ccc(S(=O)(=O)Nc3cccc4ccncc34)cc2)c1O,inactive
18,O=C(Cc1ccc(Cl)c(Cl)c1)Nc1ccc(S(=O)(=O)O)cc1,inactive
19,COc1ccc(NC(=O)c2cnn3c(C)cc(C)nc23)cc1F,inactive
20,O=c1c2ccccc2nc2sc(NCc3ccccc3)nn12,inactive
